High-throughput results from PubChem BioAssay.
Shown are actives, neighbours in structure and some others; about 1.4% of the full set was active somewhere.
MEX-5 binding = C. elegans MEX-5 TCR-2 RNA binding activity | MEX-5/FITC-TCR2 RNA binding, fluorescence polarization; hits give low values | actives 0.38% (n = 300,000) | activity score (negative = inhibition of binding), % at 10 µM;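 active = inhibition past about -25% in most replicates, and total fluorescence under double the plate's negative control median, limit read from the data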;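 note: 0% = DMSO and -100% = 5 µM competing unlabeled TCR2 RNA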
MCL1 BIM primary = disrupts human MCL1 binding to BIM-BH3 peptide | GST-MCL1 / FITC-Bim-BH3 fluorescence polarization | inhibition, % at 10.9 µM | actives 0.68% (n = 320,000);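 active = inhibition above the mean inhibition of all tested compounds plus 3 SD, set per campaign, cut at about 40% in these data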;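 note: 0% = DMSO wells and 100% = unlabeled Bim-BH3 peptide control; higher means more loss of mP so more displacement of Bim peptide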
Bcl-xL primary = blocks human Bcl-xL binding to Bim BH3 peptide. Q07817. GST-Bcl-xL / FITC-Bim BH3 peptide fluorescence polarization. inhibition, % at 10.9 µM. actives 0.7% (n = 320,000). AID 2129;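 active = inhibition above the mean of all tested compounds plus 3 SD, cutoff set per campaign, cut at about 30% in these data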;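 note: 0% = DMSO wells and 100% = unlabeled Bim-BH3 peptide competitor; inhibitors lower millipolarization by displacing the labeled peptide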
GLD-1 TGE inh = GLD-1-TGE RNA interaction inhibition (C. elegans); inhibition, % at 5.96 µM; actives 0.44% (n = 320,000); Q17339; purified GLD-1 + fluorescein TGE RNA, fluorescence polarization;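 active = percent inhibition above a per-plate cutoff, the plate mean of test compounds plus 3 SD, cut at about 30% in these data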;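 note: 0% = DMSO wells with GLD-1 and probe and 100% = wells lacking GLD-1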
eLon inh = inhibitors of E. coli Lon protease; P0A9M0; purified E. coli Lon protease, fluorescence polarization; inhibition, % at 7.94 µM; actives 0.42% (n = 360,000); AID 602123; in the data active = inhibition above about 13%, passing the limit was not always enough;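 note: 0% = enzyme with probe and DMSO and 100% = no enzyme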
Target sequence (P0A9M0 whole entry, looked up): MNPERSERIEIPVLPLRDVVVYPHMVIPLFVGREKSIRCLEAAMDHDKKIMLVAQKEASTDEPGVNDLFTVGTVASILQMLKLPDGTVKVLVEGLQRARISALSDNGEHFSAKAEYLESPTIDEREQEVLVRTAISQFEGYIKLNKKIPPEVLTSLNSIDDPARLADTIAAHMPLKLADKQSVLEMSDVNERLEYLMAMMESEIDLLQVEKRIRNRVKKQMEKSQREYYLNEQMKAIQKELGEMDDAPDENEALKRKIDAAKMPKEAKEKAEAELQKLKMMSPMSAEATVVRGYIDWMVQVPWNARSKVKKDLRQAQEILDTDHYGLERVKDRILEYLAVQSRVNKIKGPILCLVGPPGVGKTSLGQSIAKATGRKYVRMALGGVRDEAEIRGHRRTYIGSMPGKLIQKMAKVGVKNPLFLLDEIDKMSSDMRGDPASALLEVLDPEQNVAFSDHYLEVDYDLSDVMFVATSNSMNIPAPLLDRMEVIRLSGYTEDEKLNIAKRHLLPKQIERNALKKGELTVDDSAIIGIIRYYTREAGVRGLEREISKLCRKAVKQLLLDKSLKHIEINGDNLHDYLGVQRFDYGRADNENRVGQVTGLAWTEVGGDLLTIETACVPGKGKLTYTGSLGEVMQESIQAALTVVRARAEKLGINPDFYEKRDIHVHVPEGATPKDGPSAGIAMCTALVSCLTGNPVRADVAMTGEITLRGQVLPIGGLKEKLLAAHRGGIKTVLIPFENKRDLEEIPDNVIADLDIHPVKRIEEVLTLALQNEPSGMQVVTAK
An asterisk follows results filed as active; ? = inconclusive; / = no result given.

SMILES | MEX-5 binding | MCL1 BIM primary | Bcl-xL primary | GLD-1 TGE inh | eLon inh
CC(=O)Nc1ccc(CN(C)c2c(C)nc3ccc(C(=O)N(C)Cc4ccccc4)cn23)cc1 | / | / | / | / | -4
CC1(C)CC(=O)C2=C(C1)c1c(ccc3ccccc13)NC2c1ccco1 (stereo unspecified) | 0 | 8 | 6 | 5 | 0
Cc1ccc(/C(O)=C/c2nc3cc(C)ccc3oc2=O)cc1 | -120* | -17 | -7 | -1 | 2
CNS(=O)(=O)c1cc2c3c(cccc3c1)C(=O)NC2=O | 1 | 21 | 32* | 2 | -4
O=C(Nc1ccc2nc3ccccc3nc2c1)c1ccccc1 | -8 | 19 | 31* | 20 | -8
Cc1c(C)n(Cc2ccccc2)c2ncnc(NCCCO)c12 | 1 | -3 | 0 | 10 | -2
COC(=O)c1ccc(/C=N/N2CCN(Cc3ccccc3)CC2)cc1 | 1 | -1 | 2 | -2 | -5
O=C(CCSc1nc2ccccc2s1)N/N=C/c1c(O)ccc2ccccc12 | -46* | 2 | 1 | -3 | -8
COc1cccc(C(C)(O)c2nc(-c3cc(F)cc(F)c3)cs2)c1 (stereo unspecified) | / | / | / | / | -5
CN(C)c1cccc2c1c(NS(=O)(=O)c1cn(C)cn1)nn2C | -30* | 9 | 16 | 6 | -3
CN(C)c1ccc(S(=O)(=O)N2CCCCC2)cc1NC(=O)CCNC(=O)c1ccco1 | / | -1 | 4 | -2 | 3
COc1ccccc1/C=C1\SC(=S)N(CCC(=O)NC2=NCCS2)C1=O | -63* | 10 | 4 | 2 | -3
c1ccc2nc(N3CCCC3)c(N3CCCC3)nc2c1 | 3 | 44* | 39* | 22 | -1
CCOC(=O)C(=O)C1=CN(Cc2ccccc2)C=C(C#N)C1 | 1 | 47* | 43* | 25 | 7
Cc1c(NS(=O)(=O)c2cc(C(=O)NCc3cccc(Cl)c3)ccc2Cl)c(=O)n(-c2ccccc2)n1C | / | / | / | / | 1
O=C(c1ccc([N+](=O)[O-])cc1)n1nc(-c2ccccc2)nc1NCc1ccc(F)cc1 | 1 | 37 | 38* | 24 | 1
CCNC(=O)C1(C)CCN(C(=O)C(c2ccccc2)c2ccccc2)C1 (stereo unspecified) | / | / | / | / | -4
CC1(C)Cc2c(cnn2-c2cccc(F)c2)C(NC(=O)CSc2ccccn2)C1 (stereo unspecified) | -44* | 5 | 6 | -1 | -3
COc1ccc(C(=O)Cn2cc[n+](C)c2)cc1 | 1 | 2 | 5 | 7 | 3
C=CC(=O)Nc1cccc(N(C)c2ccnc(Nc3ccc(N4CCN(C)CC4)cc3)n2)c1 | / | / | / | / | -5
CCCCC1=CC2=CC(=O)C(C)(OC(=O)c3cnc4ccccc4n3)C(=O)C2=CO1 (stereo unspecified) | ? | 96* | 64* | 97* | /
CN(C)c1ccc(/C=C/c2cc[n+](C)cc2)cc1 | 27 | -5 | 9 | 95* | -84
CN(C(=O)NC1CCCCC1)[C@H]1C[C@H]2c3[nH]c4ccccc4c3CCN2C(=O)[C@H]1CO | / | / | / | / | -12
O=C(NNc1ccccn1)C(=O)NNS(=O)(=O)c1ccc(F)cc1 | -31* | -1 | -1 | -5 | -5
CN1OC[C@@H]2CN[C@H](c3cccc(-c4ccccc4)c3)C[C@@H]21 | / | / | / | / | 1
SMILES | MEX-5 binding | MCL1 BIM primary | Bcl-xL primary | GLD-1 TGE inh | eLon inh
CN(Cc1ccc(Cl)cc1Cl)C(=O)Cc1ccc(S(=O)(=O)N2CCOCC2)s1 | / | / | / | / | -21
CCN1C(=O)[C@H]2[C@@H](c3ccc(OC)cc3)N[C@]3(CCCN(Cc4ccc(C(F)(F)F)cc4)C3=O)[C@H]2C1=O | / | / | / | / | -4
COC/C=C/C1=CC2=CC(=O)C(C)(OC(=O)c3cnc4ccccc4n3)C(=O)C2=CN1CCc1ccccn1 (stereo unspecified) | -15 | 55* | 52* | 32* | /
CN1CC2(Cc3c1ccc1ccccc31)C(=O)OC(C)(C)OC2=O | / | 17 | 25 | 7 | 1
CCC(C)[C@@H](N)C(=O)N/N=C/c1cccc2nccnc12 (stereo partly specified) | -41* | 16 | 9 | 5 | /
Cc1ccc(C)c(S(=O)(=O)Nc2cc(SCC(=O)O)c(O)c3ccccc23)c1 | / | 36 | 24 | 14 | 34*
O=C1C=C(N(CCO)Cc2ccccc2)c2ccccc2C1=O | -1 | / | / | / | 1
Cc1ccc(N2C(=O)C3CCC(C)(C2=O)C3(C)C)cc1C (stereo unspecified) | 3 | -2 | 38* | 7 | 9
CC1(Oc2ccccc2-c2ccn[nH]2)CCN(Cc2ccc(OC(F)(F)F)cc2)C1 (stereo unspecified) | / | / | / | / | -4
COC(=O)c1ccc(COc2ccc(/C=C(\C#N)c3nc4ccccc4[nH]3)cc2OC)o1 | -30* | 4 | 3 | 1 | -13
